Data reported in PubChem BioAssay AID1159580 (chemical genetic matrix, 2015).
The whole screen tested about 5,500 compounds, of which about 2,000 (36%) were called active. Roughly 18% stayed inconclusive and do not appear here. Cut-off read from the data, not from the text of the source: active = normalized growth mostly below about 0.91 (no sharp cut-off); inconclusive = no clear call, values can overlap the other calls; inactive = mostly above about 0.92. The list shows a part of the results.

Test: chemical genetic growth profiling, strain panel (AID 1159580);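 note: tested at 20 µM; growth read once vehicle control cultures reached saturation at 30 °C; 1 = growth at the plate median or of vehicle wells; lower values mean less growth of the strain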
Conditions: growth OD

Measured: normalized growth

CCC[C@H](N[C@@H](C)C(=O)N1[C@H](C(=O)O)C[C@@H]2CCCC[C@@H]21)C(=O)OCC
inactive: S. cerevisiae deletion strains, locus YJR075W, strain HOC1, hits give low values 1.02 | S. cerevisiae deletion strains, locus YKL009W, strain mrt4, hits give low values 1.02 | S. cerevisiae deletion strains, locus YKL068W, hits give low values 1.03 | S. cerevisiae deletion strains, locus YKL085W, strain MDH1 (second series), hits give low values 1.01 | S. cerevisiae deletion strains, locus YKL085W, strain MDH1, hits give low values 1.01 | S. cerevisiae deletion strains, locus YKL160W, strain elf1, hits give low values 1.02 | S. cerevisiae deletion strains, locus YKL190W, strain CNB1, hits give low values 1.02 | S. cerevisiae deletion strains, locus YKR001C, strain vps1, hits give low values 1.03 | S. cerevisiae deletion strains, locus YKR026C, strain gcn3, hits give low values 1.02 | S. cerevisiae deletion strains, locus YKR091W, strain srl3, hits give low values 1.02 | S. cerevisiae deletion strains, locus YLL001W, strain dnm1, hits give low values 1.02 | S. cerevisiae deletion strains, locus YLL026W, hits give low values 1.01 | S. cerevisiae deletion strains, locus YLL041C, strain sdh2, hits give low values 1.01 | S. cerevisiae deletion strains, locus YLR027C, strain aat2, hits give low values 1.01 | S. cerevisiae deletion strains, locus YLR039C, strain RIC1, hits give low values 1.03 | S. cerevisiae deletion strains, locus YLR058C, strain SHM2, hits give low values 1.01 | S. cerevisiae deletion strains, locus YLR102C, strain apc9, hits give low values 1.02 | S. cerevisiae deletion strains, locus YLR113W, strain HOG1, hits give low values 0.988 | S. cerevisiae deletion strains, locus YLR221C, strain rsa3, hits give low values 1.01 | S. cerevisiae deletion strains, locus YLR258W, strain gsy2, hits give low values 1.02 | S. cerevisiae deletion strains, locus YLR262C, strain YPT6 (second series), hits give low values 1.03 | S. cerevisiae deletion strains, locus YLR262C, strain YPT6, hits give low values 1.04 | S. cerevisiae deletion strains, locus YLR268W, strain sec22, hits give low values 1.02 | S. cerevisiae deletion strains, locus YLR320W, strain mms22, hits give low values 1.01 | S. cerevisiae deletion strains, locus YLR330W, strain CHS5, hits give low values 1.01 | S. cerevisiae deletion strains, locus YLR342W, strain FKS1 (second series), hits give low values 1.02 | S. cerevisiae deletion strains, locus YLR342W, strain FKS1, hits give low values 1.03 | S. cerevisiae deletion strains, locus YLR357W, strain rsc2, hits give low values 0.998 | S. cerevisiae deletion strains, locus YLR370C, strain arc18, hits give low values 1.01 | S. cerevisiae deletion strains, locus YLR371W, strain rom2, hits give low values 1.01 | S. cerevisiae deletion strains, locus YLR384C, strain iki3, hits give low values 1.01 | S. cerevisiae deletion strains, locus YLR418C, strain cdc73, hits give low values 1.01 | S. cerevisiae deletion strains, locus YML016C, strain PPZ1, hits give low values 1.01 | S. cerevisiae deletion strains, locus YML032C, strain rad52, hits give low values 1.02 | S. cerevisiae deletion strains, locus YML120C, strain ndi1, hits give low values 1.02 | S. cerevisiae deletion strains, locus YML124C, strain tub3, hits give low values 1.02 | S. cerevisiae deletion strains, locus YMR058W, strain fet3, hits give low values 1.02 | S. cerevisiae deletion strains, locus YMR078C, strain ctf18, hits give low values 1.03 | S. cerevisiae deletion strains, locus YMR125W, strain sto1, hits give low values 0.994 | S. cerevisiae deletion strains, locus YMR129W, hits give low values 1.02 | S. cerevisiae deletion strains, locus YMR205C, strain PFK2, hits give low values 1.02 | S. cerevisiae deletion strains, locus YMR223W, strain ubp8, hits give low values 1.03 | S. cerevisiae deletion strains, locus YMR231W, strain pep5, hits give low values 1.02 | S. cerevisiae deletion strains, locus YMR263W, strain SAP30, hits give low values 1.01 | S. cerevisiae deletion strains, locus YMR307W, strain GAS1, hits give low values 0.976 | S. cerevisiae deletion strains, locus YNL067W, strain RPL9B, hits give low values 1.01 | S. cerevisiae deletion strains, locus YNL071W, strain lat1, hits give low values 1.01 | S. cerevisiae deletion strains, locus YNL128W, strain TEP1, hits give low values 1.01 | S. cerevisiae deletion strains, locus YNL153C, strain GIM3, hits give low values 1 | S. cerevisiae deletion strains, locus YNL183C, strain NPR1, hits give low values 0.963 | S. cerevisiae deletion strains, locus YNL209W, strain ssb2, hits give low values 1.01 | S. cerevisiae deletion strains, locus YNL233W, strain BNI4, hits give low values 0.996 | S. cerevisiae deletion strains, locus YNL248C, strain rpa49, hits give low values 1.01 | S. cerevisiae deletion strains, locus YNL250W, strain rad50, hits give low values 1.02 | S. cerevisiae deletion strains, locus YNL271C, strain bni1, hits give low values 1.02 | S. cerevisiae deletion strains, locus YNL298W, strain CLA4, hits give low values 1.01 | S. cerevisiae deletion strains, locus YNL307C, strain MCK1, hits give low values 1.03 | S. cerevisiae deletion strains, locus YNL322C, strain KRE1 (second series), hits give low values 1.02 | S. cerevisiae deletion strains, locus YNL322C, strain KRE1, hits give low values 1.01 | S. cerevisiae deletion strains, locus YNR049C, strain mso1, hits give low values 1.02 | S. cerevisiae deletion strains, locus YNR052C, strain pop2, hits give low values 1.02 | S. cerevisiae deletion strains, locus YOL006C, strain TOP1, hits give low values 1.04 | S. cerevisiae deletion strains, locus YOL012C, strain htz1 0.981 | S. cerevisiae deletion strains, locus YOL147C, strain pex11, hits give low values 1.02 | S. cerevisiae deletion strains, locus YOR001W, strain rrp6, hits give low values 1.03 | S. cerevisiae deletion strains, locus YOR061W, strain CKA2, hits give low values 1.01 | S. cerevisiae deletion strains, locus YOR069W, strain VPS5, hits give low values 1 | S. cerevisiae deletion strains, locus YOR070C, strain gyp1, hits give low values 1.02 | S. cerevisiae deletion strains, locus YOR080W, strain dia2, hits give low values 1.03 | S. cerevisiae deletion strains, locus YOR083W, strain WHI5, hits give low values 1.02 | S. cerevisiae deletion strains, locus YOR106W, strain vam3, hits give low values 1.04 | S. cerevisiae deletion strains, locus YOR136W, strain idh2, hits give low values 1.02 | S. cerevisiae deletion strains, locus YOR144C, strain elg1, hits give low values 1.02 | S. cerevisiae deletion strains, locus YOR184W, strain ser1, hits give low values 1.03 | S. cerevisiae deletion strains, locus YOR231W, strain MKK1, hits give low values 0.999 | S. cerevisiae deletion strains, locus YOR265W, strain rbl2, hits give low values 1.01 | S. cerevisiae deletion strains, locus YOR270C, strain vph1, hits give low values 1.05 | S. cerevisiae deletion strains, locus YOR290C, strain snf2, hits give low values 1 | S. cerevisiae deletion strains, locus YOR316C, strain cot1, hits give low values 1.02 | S. cerevisiae deletion strains, locus YPL051W, strain arl3, hits give low values 1.02 | S. cerevisiae deletion strains, locus YPL055C, strain LGE1, hits give low values 1.01 | S. cerevisiae deletion strains, locus YPL078C, strain atp4, hits give low values 1.03 | S. cerevisiae deletion strains, locus YPL106C, strain sse1, hits give low values 1.02 | S. cerevisiae deletion strains, locus YPL240C, strain hsp82, hits give low values 1.02 | S. cerevisiae deletion strains, locus YPL241C, strain CIN2, hits give low values 1.03 | S. cerevisiae deletion strains, locus YPL256C, strain CLN2, hits give low values 1 | S. cerevisiae deletion strains, locus YPR119W, strain clb2, hits give low values 1.03 | S. cerevisiae deletion strains, locus YPR141C, strain kar3, hits give low values 1.02 | S. cerevisiae deletion strains, locus YPR163C, strain tif3, hits give low values 1.02 | S. cerevisiae deletion strains, locus YPR167C, strain met16, hits give low values 1.01 | S. cerevisiae deletion strains, strain wtn01, hits give low values 1.01 | S. cerevisiae strains, strain wild type, hits give low values 1.01
